Measured values reported in PubChem BioAssay (NCI).
Compounds without any hit were thinned out: in the full panel of roughly 83,000, 20% have a hit.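 48-hour exposure, single concentration, 96-well plates; percent growth endpoint where 0 means no net growth. Active: below 10.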 Active and inactive are the calls of the source.

Key:
Assay in all cases: NCI-60 one-dose screen, 48 h (100 = growth as untreated, 0 = no growth, -100 = all killed)
Settings in all cases: 10 µM unless noted
SK-MEL-2 melanoma = system: SK-MEL-2 melanoma
EKVX NSCLC = system: EKVX NSCLC
SN12C renal = system: SN12C renal
UO-31 renal = system: UO-31 renal
TK-10 renal = system: TK-10 renal
ACHN renal = system: ACHN renal
CAKI-1 renal = system: CAKI-1 renal
A498 renal = system: A498 renal
CCRF-CEM leukemia = system: CCRF-CEM leukemia
MOLT-4 leukemia = system: MOLT-4 leukemia

Measured: growth

O=C(CCCCCCN1CC(=O)N2[C@@H](C3CC3)c3[nH]c4ccccc4c3C[C@H]2C1=O)NO
inactive: SK-MEL-2 melanoma 76.5% | EKVX NSCLC 85.7% | SN12C renal 79% | UO-31 renal 70.1% | TK-10 renal 79.2% | ACHN renal 67.6% | CAKI-1 renal 69.3% | A498 renal 98.8% | CCRF-CEM leukemia 19.9% | MOLT-4 leukemia 16%

COc1ccc(/C(=N\NC(N)=S)c2ccc(Cl)cc2)cc1OC
active: SK-MEL-2 melanoma -23.8% | A498 renal -4.86%
inactive: EKVX NSCLC 50.8% | SN12C renal 29% | UO-31 renal 34.5% | TK-10 renal 83.3% | ACHN renal 42.3% | CAKI-1 renal 31.2% | CCRF-CEM leukemia 25.6% | MOLT-4 leukemia 29.5%

CN1CCN(c2ccc(Nc3nc(NCCNS(=O)(=O)c4ccccc4)c4sccc4n3)cc2)CC1
inactive: SK-MEL-2 melanoma 98.6% | EKVX NSCLC 95.2% | SN12C renal 95% | UO-31 renal 81.2% | TK-10 renal 142% | ACHN renal 101% | CAKI-1 renal 76.4% | A498 renal 101% | CCRF-CEM leukemia 105% | MOLT-4 leukemia 95.3%

COc1ccc(C2C(C#N)=C(/N=C/c3ccc(Cl)cc3)Oc3c2sc2c(C)cccc32)cc1 (stereo not given)
inactive: EKVX NSCLC 42.5% | SN12C renal 42.4% | UO-31 renal 37.1% | TK-10 renal 76.9% | ACHN renal 49.1% | CAKI-1 renal 39% | CCRF-CEM leukemia 18.7% | MOLT-4 leukemia 17%
active: SK-MEL-2 melanoma -12.9% | A498 renal -11.5%

O=C(Nc1cccc(Cl)c1)Nc1nc2cc([N+](=O)[O-])ccc2o1
inactive: SK-MEL-2 melanoma 45.5% | EKVX NSCLC 27.8% | SN12C renal 35.3% | UO-31 renal 59.3% | TK-10 renal 94.9% | ACHN renal 47.8% | CAKI-1 renal 62% | A498 renal 28.3% | CCRF-CEM leukemia 25% | MOLT-4 leukemia 33.8%

COC(=O)c1ccc(NC2=C(Cl)C(=O)C(C)=C(C)C2=O)cc1
inactive: SK-MEL-2 melanoma 69.1% | EKVX NSCLC 53.2% | SN12C renal 80.2% | UO-31 renal 65.1% | TK-10 renal 112% | ACHN renal 63.2% | CAKI-1 renal 43.3% | A498 renal 58.6%
active: CCRF-CEM leukemia 9.06% | MOLT-4 leukemia 9.07%

O=C(COc1ccc(/C=C2\C(=O)Nc3ccc(F)cc32)cc1)Nc1ccccc1
inactive: SK-MEL-2 melanoma 122% | EKVX NSCLC 95.8% | SN12C renal 102% | UO-31 renal 85.4% | TK-10 renal 118% | ACHN renal 93.7% | CAKI-1 renal 82.4% | A498 renal 99% | CCRF-CEM leukemia 96.9% | MOLT-4 leukemia 99.2%

CC(C)=CCC[C@](C)(O)[C@H]1CC[C@]2(C)[C@@H]1CC[C@@H]1[C@@]3(C)CC[C@H](N)C(C)(C)[C@@H]3CC[C@]12C
active: CCRF-CEM leukemia 0.154% | MOLT-4 leukemia 4.46%
inactive: SK-MEL-2 melanoma 109% | EKVX NSCLC 73.4% | SN12C renal 96.1% | UO-31 renal 77.1% | TK-10 renal 127% | ACHN renal 91.7% | CAKI-1 renal 67.8% | A498 renal 106%

CN1CCN(Cc2ccc(NC(=O)c3cncc(C#Cc4cnc5ccc(OC6CCOCC6)nn45)c3)cc2C(F)(F)F)CC1
active: SK-MEL-2 melanoma -90.8% | EKVX NSCLC -73.8% | SN12C renal -78.8% | UO-31 renal -92.3% | TK-10 renal -89.6% | ACHN renal -100% | CAKI-1 renal -97% | A498 renal -92.5% | CCRF-CEM leukemia 0.551% | MOLT-4 leukemia 3.74%

CCCCc1nc2c(N)nc3ccccc3c2n1Cc1cccc(CN)c1
inactive: SK-MEL-2 melanoma 79.4% | EKVX NSCLC 77% | SN12C renal 68.9% | UO-31 renal 70.5% | TK-10 renal 89.9% | ACHN renal 65% | CAKI-1 renal 14.2% | A498 renal 16.3% | CCRF-CEM leukemia 23.9% | MOLT-4 leukemia 33.9%

CCOC(=O)c1c(NC(=O)c2cccc(C(F)(F)F)c2)sc2c1CCC(=O)C2
inactive: SK-MEL-2 melanoma 71.9% | EKVX NSCLC 39.4% | SN12C renal 42.9% | TK-10 renal 54.9% | CAKI-1 renal 23.9% | A498 renal 106% | MOLT-4 leukemia 36.8%
active: UO-31 renal 7.65% | ACHN renal 8.52% | CCRF-CEM leukemia 8.47%

O=C(CCCCCCN1CC(=O)N2[C@@H](c3ccc(Cl)s3)c3[nH]c4ccccc4c3C[C@H]2C1=O)NO
inactive: SK-MEL-2 melanoma 59.9% | EKVX NSCLC 49.1% | SN12C renal 72.7% | UO-31 renal 57.8% | TK-10 renal 43.4% | ACHN renal 66.8% | CAKI-1 renal 48.8% | A498 renal 72.8% | CCRF-CEM leukemia 16.7% | MOLT-4 leukemia 11.2%

Cc1cc2nc(C(Cl)Cl)nc(-c3ccc(S(=O)(=O)N(C)C)cc3)n2n1
inactive: SK-MEL-2 melanoma 93% | EKVX NSCLC 48.7% | SN12C renal 55% | UO-31 renal 65.7% | TK-10 renal 85% | ACHN renal 25.2% | CAKI-1 renal 45% | A498 renal 90.9% | CCRF-CEM leukemia 40.8% | MOLT-4 leukemia 28.4%

CCOC(=O)c1cccc(NC2=C(Cl)C(=O)C(C)=C(C)C2=O)c1
inactive: SK-MEL-2 melanoma 104% | EKVX NSCLC 74.4% | SN12C renal 94.8% | UO-31 renal 96.7% | TK-10 renal 129% | ACHN renal 106% | CAKI-1 renal 89.4% | A498 renal 89.1% | CCRF-CEM leukemia 13.9%
active: MOLT-4 leukemia 5.67%
